SMILES strings stand for the structures. The panel holds about 79,000 compounds, 15% with a hit somewhere; the sample as a whole holds those more often. Unmarked numbers belong to inactive results. Activity calls are given as the source filed them. No stated cut-off is given here; in the data, active means growth inhibition above about 70%; inactive means the rest.

A short description of experiment [1]: NCI Yeast Anticancer Drug Screen. Data for the rad50 strain (AID 155).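 Further: 0% = growth of vehicle-only cultures of the same strain.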 The following applies: S. cerevisiae rad50 strain growth inhibition; at 50.0 µM; active compounds read high. The essentials: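 Cells are treated with compound, grown, and their growth is then scored against vehicle-only cultures of the same repair-deficient yeast strain.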
Experiment [2] can be described thus: NCI Yeast Anticancer Drug Screen. Data for the mec2-1 strain (AID 157). The following applies: S. cerevisiae mec2-1 strain, at 50.0 µM, active compounds read high. An outline of the steps: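 mec2-1 yeast strain, carrying an alteration in DNA damage repair or cell cycle control, was exposed to compounds; growth inhibition was measured relative to vehicle-treated controls.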

The nature of experiment [3]: NCI Yeast Anticancer Drug Screen. Data for the sgs1 mgt1 strain (AID 161).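 Further: 0% = growth of cultures given vehicle only.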 Particulars: S. cerevisiae sgs1 mgt1 strain, at 50.0 µM, active compounds read high. The essentials: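 Percent growth inhibition was derived by comparing compound-exposed mutant yeast with vehicle-exposed cultures. The strain carries alterations in DNA damage repair.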
A short description of experiment [4]: NCI Yeast Anticancer Drug Screen. Data for the cln2 rad14 strain (AID 165).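 Further: 0% = growth equal to vehicle treated cultures.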 Particulars: S. cerevisiae cln2 rad14 strain, at 50.0 µM, active compounds read high. An outline of the steps:
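Yeast carrying cln2 and rad14 alterations (cell cycle control and DNA damage repair) were exposed to compounds. Growth inhibition was measured against vehicle-treated controls.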

Experiment [5] in a line: NCI Yeast Anticancer Drug Screen. Data for the bub3 strain (AID 167). The following applies: S. cerevisiae bub3 mutant strain, at 50.0 µM, active compounds read high. The essentials:
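Part of a panel of yeast mutants defective in DNA damage repair or cell cycle regulation. Each strain is grown with compound, and inhibition is calculated relative to solvent-treated cultures.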

Experiment [6] is described as follows: NCI Yeast Anticancer Drug Screen. Data for the mlh1 rad18 strain (AID 175). Particulars: S. cerevisiae mlh1 rad18 strain growth inhibition; at 50.0 µM; active compounds read high. An outline of the steps: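 Growth inhibition of the yeast strain was measured after compound exposure and expressed relative to vehicle-treated controls. The strain carries defined defects in DNA damage repair.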

For `Cc1ccc(O)c(C(=O)c2ccccc2)c1`, the growth inhibition in experiment [1] is 4.3%; in experiment [2], -16.7%; in experiment [3], 12.5%; in experiment [4], -8.8%; in experiment [5] it was -3.65%; in experiment [6], 14.7%.

For `CCCCCCCCCCCCCC(=O)Oc1ccc[nH]c1=O`, the growth inhibition in experiment [1] is -12.2%; in experiment [2], -19.6%; in experiment [3] it was -15.9%; in experiment [4], 11%; in experiment [5], 0.65%; in experiment [6] it was 0.7%.

In the case of `Cc1ccc(C(=O)N/N=C/c2ccc3c(c2)OCO3)cc1`, the growth inhibition in experiment [1] is 18.1%; in experiment [2] it was 8.35%; in experiment [3] it was 4.15%; in experiment [4] it was 10.8%; in experiment [5] it was 6.2%; in experiment [6], 6.75%.

For `CCCNC(=O)c1ccc(S(N)(=O)=O)cc1`, the growth inhibition in experiment [1] is -1.5%; in experiment [2], 1%; in experiment [3], -13.2%; in experiment [4], -4.55%; in experiment [5], 2.55%; in experiment [6], -0.25%.

Turning to `CC1(O)CCCCC1O` (stereo not drawn), the growth inhibition in experiment [1] was -8.1%; in experiment [2], -37.6%; in experiment [3] it was -8.3%; in experiment [4], -20.9%; in experiment [5], -13.8%; in experiment [6], -15.3%.

As for `CC(=O)OCC(=O)[C@@]1(O)CC[C@H]2[C@@H]3CC[C@@H]4C[C@H](O)CC[C@]4(C)[C@H]3C(=O)C[C@@]21C`, the growth inhibition in experiment [1] was 19.7%; in experiment [2] it was 7.15%; in experiment [3], 25.4%; in experiment [4] it was 7.75%; in experiment [5], -2.85%; in experiment [6], 20.6%.

On to `CCOc1ccc(I)cc1`, for which the growth inhibition in experiment [1] is 10.9%; in experiment [2], 11.8%; in experiment [3], -17.5%; in experiment [4] it was 36.8%; in experiment [5] it was -0.75%; in experiment [6] it was -11.7%.

Turning to `NC(C(=O)O)c1ccc([N+](=O)[O-])cc1` (stereo not drawn), the growth inhibition in experiment [1] was -0.45%; in experiment [2], -14.1%; in experiment [3], 8.8%; in experiment [4], 7.25%; in experiment [5] it was -0.4%; in experiment [6], -14.7%.

As to `N#Cc1ccc(NC(=O)Nc2cccc(C#N)c2)cc1`, the growth inhibition in experiment [1] is -3.5%; in experiment [2], -12.3%; in experiment [3] it was -9.75%; in experiment [4] it was -15.1%; in experiment [5], -0.3%; in experiment [6], -15.6%.

As for `CC1C(=O)c2ccccc2CC1C(=O)O` (stereo not drawn), the growth inhibition in experiment [1] is -1.6%; in experiment [2], -15.6%; in experiment [3] it was 7.8%; in experiment [4] it was -22.2%; in experiment [5] it was -5.1%; in experiment [6] it was -21%.

`Nc1ncnc2c1nc(N)n2C1OC(CO)C(O)C1O` (stereo not drawn): the growth inhibition in experiment [1] was -2.6%; in experiment [2], -17.9%; in experiment [3] it was 0.4%; in experiment [4], -23.4%; in experiment [5], 15.3%; in experiment [6], 0%.

Take `COc1ccc(C)cc1OC`: the growth inhibition in experiment [1] is 26.3%; in experiment [2] it was 12.9%; in experiment [3], 1.3%; in experiment [4], 0.6%; in experiment [5] it was -8.2%; in experiment [6], -5.65%.

`Cc1cc(N2CCC(N3CCCC3)CC2)nc(/N=C(\N)Nc2ccc(Cl)c(Cl)c2)n1`: the growth inhibition in experiment [1] was 18.1%; in experiment [2], -2.25%; in experiment [3], -6.05%; in experiment [4], -3.7%; in experiment [5], 4%; in experiment [6], 34%.

Turning to `c1ccc(Cc2ccccc2)cc1`, the growth inhibition in experiment [1] is 12.8%; in experiment [2] it was 39.2%; in experiment [3] it was -21.8%; in experiment [4], 1.5%; in experiment [5], -1.1%; in experiment [6] it was 1.15%.

As for `Cc1cc(C)c(N)c(S(=O)(=O)O)c1`, the growth inhibition in experiment [1] was -0.7%; in experiment [2], -6.45%; in experiment [3], -24.1%; in experiment [4] it was -63%; in experiment [5] it was 11.2%; in experiment [6] it was -13.7%.

In the case of `S=C1NCc2cncnc2N1`, the growth inhibition in experiment [1] is -13.7%; in experiment [2], -2.05%; in experiment [3], -6.9%; in experiment [4], -8.7%; in experiment [5], 3.85%; in experiment [6] it was 18.8%.

Consider `CCOC(=O)CNN`, for which the growth inhibition is -7.2% in experiment [1]; 9.3% in experiment [2]; -12.2% in experiment [3]; 9.75% in experiment [4]; -14.8% in experiment [5]; -30.1% in experiment [6].

`CCCCC(O)c1ccccc1` (stereo not drawn): the growth inhibition is -16.6% in experiment [1]; -4.15% in experiment [2]; -24.7% in experiment [3]; -21.8% in experiment [4]; -12.9% in experiment [5]; 6.8% in experiment [6].

Take `O=C(NC1CCCCC1)OCc1c(COC(=O)NC2CCCCC2)c(-c2ccc(Cl)c(Cl)c2)n2c1CCC2`: the growth inhibition in experiment [1] is 16%; in experiment [2], 7.1%; in experiment [3] it was 27.4%; in experiment [4], 43.3%; in experiment [5], -5.3%; in experiment [6], 6.9%.

Regarding `C=CC(O)CCC` (stereo not drawn), the growth inhibition in experiment [1] is -8.4%; in experiment [2] it was -41%; in experiment [3], -16.8%; in experiment [4], 1.3%; in experiment [5], -1.6%; in experiment [6], -2.7%.

Regarding `O=C(CCl)N1CCN(C/C=C/c2ccccc2)CC1`, the growth inhibition in experiment [1] is 8.15%; in experiment [2], -0.05%; in experiment [3] it was 19.1%; in experiment [4], -3.95%; in experiment [5], 39.9%; in experiment [6], 28.5%.

Turning to `CCCCCC(C)(CC(=O)O)CC(=O)O`, the growth inhibition in experiment [1] was -18.6%; in experiment [2], -15.3%; in experiment [3], -21.4%; in experiment [4], -27.8%; in experiment [5], 0.7%; in experiment [6], -15.4%.

Regarding `NC(C(=O)O)C(O)c1ccco1` (stereo not drawn), the growth inhibition is 6.6% in experiment [1]; -0.1% in experiment [2]; 3.95% in experiment [3]; 13.8% in experiment [4]; 3.75% in experiment [5]; 6.75% in experiment [6].

With `O=[N+]([O-])c1ccc(Cl)c(S(=O)(=O)O)c1`, the growth inhibition is 36.4% in experiment [1]; 21.3% in experiment [2]; 21.2% in experiment [3]; -18.9% in experiment [4]; 10.8% in experiment [5]; 35.5% in experiment [6].

Turning to `C[C@@H](c1ccccc1)[C@@H](C(=O)O)c1ccccc1`, the growth inhibition in experiment [1] was 8.3%; in experiment [2] it was 5.4%; in experiment [3] it was 8.3%; in experiment [4], -38.6%; in experiment [5] it was -5.65%; in experiment [6], 29.7%.

Take `CC(C)OC(=O)c1cc(NC(=S)OC(C)C)ccc1Cl`: the growth inhibition in experiment [1] was 3.95%; in experiment [2], 10.2%; in experiment [3], 22.9%; in experiment [4] it was 15.3%; in experiment [5], 32.5%; in experiment [6], 85.1% (active).

For the molecule `CC(C)OC(C(=O)O)c1ccccc1` (stereo not drawn), the growth inhibition in experiment [1] was -18.2%; in experiment [2], 2.2%; in experiment [3], -3.65%; in experiment [4], 11.8%; in experiment [5], 1.05%; in experiment [6], 0%.

For the molecule `CCOC(=O)C/C(C)=N\O`, the growth inhibition was 4.05% in experiment [1]; -11.3% in experiment [2]; 7.9% in experiment [3]; 8.45% in experiment [4]; 9.15% in experiment [5]; 2.4% in experiment [6].

As to `CS(=O)CC1=NC(=N)N=C1CS(C)=O` (stereo not drawn), the growth inhibition in experiment [1] is -9.75%; in experiment [2], -11.2%; in experiment [3], 12.1%; in experiment [4], -22.1%; in experiment [5] it was 2.85%; in experiment [6], 5.75%.

On to `CN(C)C(=O)Oc1cccc([N+](C)(C)C)c1`, for which the growth inhibition is -1.5% in experiment [1]; -8.2% in experiment [2]; 5.95% in experiment [3]; -60.9% in experiment [4]; 0.2% in experiment [5]; -5.35% in experiment [6].

Turning to `Cc1cc2nc(CC(=O)c3ccccc3)c(=O)[nH]c2cc1C`, the growth inhibition in experiment [1] is 15.7%; in experiment [2] it was 0.95%; in experiment [3], 13.3%; in experiment [4], 9.4%; in experiment [5] it was -15.7%; in experiment [6], 31.3%.

For `CC(C)=NNC(N)=S`, the growth inhibition is 2.45% in experiment [1]; -9.4% in experiment [2]; -23.9% in experiment [3]; -22.8% in experiment [4]; 2.35% in experiment [5]; -3.95% in experiment [6].

As to `CC1=CC(=O)c2ccccc2C1=O`, the growth inhibition in experiment [1] was 14.4%; in experiment [2], 15.3%; in experiment [3], 0.1%; in experiment [4], 13.2%; in experiment [5], 25.6%; in experiment [6], 18.2%.
